# In PubChem BioAssay (NCATS):
# Results filed as inconclusive are left out. Unmarked numbers belong to inactive results. Activity calls are given as the source filed them. The call rests on the fitted dose curve; in most records, active means well fitted inhibition curve with a large enough effect; inconclusive means small, poorly fitted or top-dose-only effect; inactive means no such curve, though single readings can be large or run the other way.
# Biological target: Cytochrome P450 2C9 (Homo sapiens) (UniProt P11712)
# Test: qHTS for inhibitors of CYP2C9 against the NCATS DSHEA and TCM libraries (AID 1919973);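 on activity change, negative = inhibition: luminogenic pro-luciferin CYP2C9 substrate turned into luciferin with NADPH regeneration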
# Conditions: recombinant CYP2C9 enzyme activity, luminescence; series mostly up to 34.1 µM; activity change, negative = inhibition: at the top concentration
# From the text: Assay Development and Screening Technology Laboratory (ADST)
# National Center for Advancing Translational Sciences (NCATS), Rockville, MD
# National Institute of Health (NIH), Bethesda, Maryland
# Dietary Supplements and Natural Products have minor oversight of their safety and efficacy. We assembled a collection of Dietary Supplements and Natural Products (DSNP) as well as Traditional Chinese Medicinal (TCM) Plant extracts, which were screened against an in vitro panel of assays, including a liver cytochrome p450 enzyme panel, CAR/PXR signaling pathways, and P-gp transporter assays, to assess their activity. This pipeline facilitated the interrogation of Natural Product-Drug Interaction (NaPDI) through prominent metabolizing pathways. In addition, we compared the activity profiles of the DSNP/TCM substances with those of an approved drug collection. Many of the approved drugs have well-annotated mechanisms of action (MOA) while the MOAs for most of the DSNP and TCM samples remain unknown. Based on the premise that compounds with similar activity profiles tend to share similar targets or MOA, we clustered the library activity profiles to identify overlap with the NCATS Pharmaceutical Collection to predict the MOAs of the DSNP/TCM substances. Overall, we highlight four significant bioactivity profiles (measured by p-values) as examples of this prediction. To assess broad cytotoxicity, we employed screening against a HepG2 cell line. In addition, transporter-mediated drug interactions are utilized in the characterization of DDIs using a P-glycoprotein (P-gp) assays. To profile potential P-gp activity, a differential cell viability was measured against two cell lines: a parental KB-3-1 human cervical adenocarcinoma cell line and the drug-resistant subline KB-8-5-11 that overexpresses P-gp.
# To this end, we profiled both collections for potential CAR and/or PXR activity, employing a previously published 1536-well qHTS assay.
# [1] Lee TD, et al. A High-Throughput Screen of a Library of Therapeutics Identifies Cytotoxic Substrates of P-glycoprotein. Mol Pharmacol. Nov 2019;96(5):629-640. doi:10.1124/mol.119.115964
# PROTOCOL TABLE (as described by Inglese J, Shamu CE and Guy RK. 2007)
# SEQUENCE No. (e.g., 1, 2, 3, etc.); […] (e.g., Cells, Incubation, Reagent, etc.); VALUE; DESCRIPTION.
# 1; Reagent; 2 uL; cytochrome P450 enzyme and luciferin substrate or buffer only, white solid-bottom Greiner plate.
# 2; Compounds and control; 16 nL; Kalypsis pintool (Wako USA) equipped with a 1536-well pin head to transfer to the assay plates.
# 3; Incubation; 15 min; room temperature.
# 4; Reagent; 2 uL; nicotinamide adenine dinucleotide phosphate (NADPH).
# 5; Incubation; 30 - 45 min; room temperature in the dark.
# 6; Reagent; 4 uL; P450-Glo assay detection reagent.
# 7; Centrifuge; 1000 RPM; 15 seconds.
# 8; Incubation; 30 min; room temperature.
# 9; Read; Luminescence; ViewLux plate reader.
# NOTES (numbers refer to Sequence numbers above)
# 1. A 2 uL mixture of corresponding enzymes and luciferin substrate (final concentrations CYP enzyme-specific and pro-luciferin substrate-specific) or minus-enzyme (assay buffer conditions supplied by the manufacturer for respective enzyme isoform; typically, 100 mM KPO4) and luciferin substrate were dispensed using a BioRAPTR FRD (Beckman Coulter, Brea, CA) into columns of a 1536-well white solid-bottom medium binding plate (Greiner Bio-One, Monroe, NC). Five isoforms of cytochrome P450 were used (CYP1A2, CYP2C9, CYP2C19, CYP2D6, and CYP3A4).
# 2. Substances (final concentrations of most substances ranged from 19.5 nM to 39.8 uM) and controls (CYP-specific) were transferred (16 nL) via pintool (Wako Automation, Richmond, VA). Intraplate controls furafylline (CYP1A2), sulfaphenazole (CYP2C9), ketoconazole (CYP2C19), quinidine (CYP2D6), and ketoconazole (CYP3A4) were used correspondingly.
# 3. Assay plates were incubated at room temperature for 15 min.
# 4-5. […]
# On the % scale 0 is the no-effect control and ±100 the full control effect; potency means the concentration at half of the fitted maximal effect.
# Sequence of Cytochrome P450 2C9 (Homo sapiens) (P11712 whole entry, looked up): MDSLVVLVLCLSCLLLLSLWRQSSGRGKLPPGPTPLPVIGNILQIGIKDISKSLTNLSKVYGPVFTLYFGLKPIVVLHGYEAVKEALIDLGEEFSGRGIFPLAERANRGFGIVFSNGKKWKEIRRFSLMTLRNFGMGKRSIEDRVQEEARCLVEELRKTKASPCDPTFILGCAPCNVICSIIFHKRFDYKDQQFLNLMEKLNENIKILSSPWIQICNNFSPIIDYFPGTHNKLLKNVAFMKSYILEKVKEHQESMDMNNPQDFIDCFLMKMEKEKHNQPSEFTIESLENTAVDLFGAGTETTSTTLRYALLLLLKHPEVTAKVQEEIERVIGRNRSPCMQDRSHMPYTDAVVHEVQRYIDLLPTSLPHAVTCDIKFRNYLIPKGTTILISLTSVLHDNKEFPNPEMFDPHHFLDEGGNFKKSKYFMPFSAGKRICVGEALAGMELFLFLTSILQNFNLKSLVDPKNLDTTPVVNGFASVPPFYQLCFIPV
Structure (SMILES),"activity change, negative = inhibition",Potency
O=C(O)/C=C/c1ccccc1,8.1% [at 58.3 µM],–
CCCCC/C=C\C/C=C\C/C=C\CCCCC(=O)O,-2.07% [at 4.27 µM],–
CC/C=C\C/C=C\C/C=C\CCCCCCCC(=O)O,–,7.94 µM (active)
COC1=C(OC)C(=O)C(C/C=C(\C)CC/C=C(\C)CC/C=C(\C)CC/C=C(\C)CC/C=C(\C)CC/C=C(\C)CC/C=C(\C)CC/C=C(\C)CC/C=C(\C)CCC=C(C)C)=C(C)C1=O,-5.79%,–
CC1=CCC2CC1C2(C)C (stereo unspecified),-16.2%,–
CC(C)=CCC/C(C)=C/C=C/C(C)=C/C=C/C(C)=C/C=C/C=C(C)/C=C/C=C(C)/C=C/C=C(\C)CCC=C(C)C,-8.47%,–
CC(C)=CCC/C(C)=C/CC/C(C)=C/CC/C(C)=C/CC1=C(C)C(=O)c2ccccc2C1=O,–,14.1 µM (active)
CC/C=C\C/C=C\C/C=C\C/C=C\C/C=C\CCCC(=O)O,-20.2%,–
CCCCCCCCCCCC(=O)OCC(O)CO (stereo unspecified),-28.2%,–
C=C1CC[C@H](O)C/C1=C\C=C1/CCC[C@]2(C)[C@@H]([C@H](C)CCCC(C)C)CC[C@@H]12,–,25.1 µM (active)
CC/C=C\C/C=C\C/C=C\C/C=C\C/C=C\C/C=C\CCC(=O)O,-13.6%,–
